Experimental data reported in PubChem BioAssay.
Active and inactive are the calls of the source.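 How the source made its calls: active means normalized viability below 100% at a tested concentration; inactive means the rest.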

assay: ovarian cancer cell viability with rucaparib, profiling panel, oncology-focused library, rucaparib conditional (AID 1508598); settings: patient-derived ovarian cancer cells, CellTiter-Glo viability, 144 h; at 0.0781 µM; OCI-P5x cells; without rucaparib; active compounds read low

| SMILES | viability |
| --- | --- |
| CO[C@H]1C[C@@H]2CC[C@@H](C)[C@@](O)(O2)C(=O)C(=O)N2CCCC[C@H]2C(=O)O[C@H]([C@H](C)C[C@@H]2CC[C@@H](O)[C@H](OC)C2)CC(=O)[C@H](C)/C=C(\C)[C@@H](O)[C@H](OC)C(=O)[C@H](C)C[C@H](C)/C=C/C=C/C=C/1C | 60% (active) |
| CC(=O)OCC(=O)[C@]1(O)[C@H](C)C[C@H]2[C@@H]3CCC4=CC(=O)C=C[C@]4(C)[C@]3(F)[C@H](O)C[C@@]21C | 98.1% (active) |
| CC[C@]1(O)C[C@@H]2CN(CCc3c([nH]c4ccccc34)[C@@](C(=O)OC)(c3cc4c(cc3OC)N(C=O)[C@H]3[C@@](O)(C(=O)OC)[C@H](OC(C)=O)[C@]5(CC)C=CCN6CC[C@@]43[C@@H]65)C2)C1 | 12.1% (active) |
| C[C@@]12CC[C@H]3c4ccc(O)cc4C[C@@H](CCCCCCCCCS(=O)CCCC(F)(F)C(F)(F)F)[C@H]3[C@@H]1CC[C@@H]2O (stereo partly specified) | 118% (inactive) |
| CC(=O)O[C@@]1(C(C)=O)CC[C@H]2[C@@H]3C[C@H](C)C4=CC(=O)CC[C@]4(C)[C@@H]3CC[C@@]21C | 111% (inactive) |
| CC(=O)O[C@]12CO[C@@H]1C[C@H](O)[C@]1(C)C(=O)[C@H](O)C3=C(C)[C@H](OC(=O)[C@H](O)[C@@H](NC(=O)OC(C)(C)C)c4ccccc4)C[C@](O)([C@H](OC(=O)c4ccccc4)C21)C3(C)C (stereo partly specified) | 19.8% (active) |
| CCC1=CC2CN(C1)Cc1c([nH]c3ccccc13)[C@@](C(=O)OC)(c1cc3c(cc1OC)N(C)[C@H]1[C@@](O)(C(=O)OC)[C@H](OC(C)=O)[C@]4(CC)C=CCN5CC[C@@]31[C@H]54)C2 (stereo partly specified) | 13.6% (active) |
| CC(=O)O[C@H]1C(=O)[C@@]2(C)C([C@H](OC(=O)c3ccccc3)[C@]3(O)C[C@H](OC(=O)[C@H](O)[C@@H](NC(=O)c4ccccc4)c4ccccc4)C(C)=C1C3(C)C)[C@]1(OC(C)=O)CO[C@@H]1C[C@H]2O (stereo partly specified) | 17.4% (active) |

same assay, conditions: patient-derived ovarian cancer cells, CellTiter-Glo viability, 144 h; at 0.313 µM; OCI-C5x cells; with rucaparib 10 µM; active compounds read low; 100% = cells with rucaparib alone

| SMILES | viability |
| --- | --- |
| O=c1[nH]c(=O)n([C@@H]2C[C@H](O)[C@@H](CO)O2)cc1F | 109% (inactive) |
| COc1cccc2c1C(=O)c1c(O)c3c(c(O)c1C2=O)C[C@@](O)(C(C)=O)C[C@H]3O[C@H]1C[C@H](N)[C@H](O)[C@H](C)O1 | 101% (inactive) |
| C[C@]12CC[C@H]3c4ccc(O)cc4CC[C@H]3[C@@H]1CC[C@H]2O | 108% (inactive) |
| CC1=C(/C=C/C(C)=C\C=C\C(C)=C/C(=O)O)C(C)(C)CCC1 | 108% (inactive) |
| CC(C)CC(CC(=O)NO)C(=O)N[C@@H](Cc1ccc2ccccc2c1)C(=O)N[C@@H](C)C(=O)NCCN (stereo partly specified) | 114% (inactive) |
| COc1cccc2c1C(=O)c1c(O)c3c(c(O)c1C2=O)C[C@@](O)(C(=O)CO)C[C@H]3O[C@H]1C[C@H](N)[C@@H](O)[C@H](C)O1 | 37.5% (active) |
| COc1ccc(C2=N[C@H](c3ccc(Cl)cc3)[C@@H](c3ccc(Cl)cc3)N2C(=O)N2CCNC(=O)C2)c(OC(C)C)c1 | 111% (inactive) |
| CO[C@H]1C[C@H]2CC[C@@H](C)[C@@](O)(O2)C(=O)C(=O)N2CCCC[C@H]2C(=O)O[C@H]([C@H](C)C[C@@H]2CC[C@H](OC(=O)C(C)(CO)CO)[C@H](OC)C2)CC(=O)[C@H](C)/C=C(\C)[C@@H](O)[C@@H](OC)C(=O)[C@H](C)C[C@H](C)/C=C/C=C/C=C/1C | 96.4% (active) |
| O=C(O)c1cc(I)ccc1NC(=O)[C@H](Cc1ccccc1)NCc1ccccc1 | 134% (inactive) |
| Nc1ncn([C@@H]2O[C@H](CO)[C@@H](O)[C@@H]2O)c(=O)n1 | 112% (inactive) |
| CO[C@H]1C[C@@H]2CC[C@@H](C)[C@@](O)(O2)C(=O)C(=O)N2CCCC[C@H]2C(=O)O[C@H]([C@H](C)C[C@@H]2CC[C@@H](O)[C@H](OC)C2)CC(=O)[C@H](C)/C=C(\C)[C@@H](O)[C@H](OC)C(=O)[C@H](C)C[C@H](C)/C=C/C=C/C=C/1C | 107% (inactive) |
| CC(=O)OCC(=O)[C@]1(O)[C@H](C)C[C@H]2[C@@H]3CCC4=CC(=O)C=C[C@]4(C)[C@]3(F)[C@H](O)C[C@@]21C | 113% (inactive) |
| CC[C@]1(O)C[C@@H]2CN(CCc3c([nH]c4ccccc34)[C@@](C(=O)OC)(c3cc4c(cc3OC)N(C=O)[C@H]3[C@@](O)(C(=O)OC)[C@H](OC(C)=O)[C@]5(CC)C=CCN6CC[C@@]43[C@@H]65)C2)C1 | 34% (active) |
| C[C@@]12CC[C@H]3c4ccc(O)cc4C[C@@H](CCCCCCCCCS(=O)CCCC(F)(F)C(F)(F)F)[C@H]3[C@@H]1CC[C@@H]2O (stereo partly specified) | 119% (inactive) |
| CC(=O)O[C@@]1(C(C)=O)CC[C@H]2[C@@H]3C[C@H](C)C4=CC(=O)CC[C@]4(C)[C@@H]3CC[C@@]21C | 122% (inactive) |
| CC(=O)O[C@]12CO[C@@H]1C[C@H](O)[C@]1(C)C(=O)[C@H](O)C3=C(C)[C@H](OC(=O)[C@H](O)[C@@H](NC(=O)OC(C)(C)C)c4ccccc4)C[C@](O)([C@H](OC(=O)c4ccccc4)C21)C3(C)C (stereo partly specified) | 41.5% (active) |
| CCC1=CC2CN(C1)Cc1c([nH]c3ccccc13)[C@@](C(=O)OC)(c1cc3c(cc1OC)N(C)[C@H]1[C@@](O)(C(=O)OC)[C@H](OC(C)=O)[C@]4(CC)C=CCN5CC[C@@]31[C@H]54)C2 (stereo partly specified) | 33.8% (active) |
| CC(=O)O[C@H]1C(=O)[C@@]2(C)C([C@H](OC(=O)c3ccccc3)[C@]3(O)C[C@H](OC(=O)[C@H](O)[C@@H](NC(=O)c4ccccc4)c4ccccc4)C(C)=C1C3(C)C)[C@]1(OC(C)=O)CO[C@@H]1C[C@H]2O (stereo partly specified) | 36.2% (active) |
